Measurements reported in PubChem BioAssay (NCATS).
Inconclusive results are not listed. Activity calls are given as the source filed them. Calls come from the whole dose curve; as a rule, active = well fitted curve in the direction sought with a large enough effect; inconclusive = small, poorly fitted or top-dose-only effect, or another doubt; inactive = no such curve, though single readings can be large; an effect the other way counts as inactive or inconclusive.

Columns and labels:
HaCat = assay: Cytotoxic Profiling of Annotated Libraries Using Quantitative High-Throughput Screening (AID 1296008); conditions: Five cell lines viability, CellTiter-Glo ATP luminescence, 48-72 h; max response: hits give low values; note: nearly all actives have a fitted effect of over 60% in size
Procedure, shortened: (§1)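 Compounds were pin-transferred onto cells and incubated 48 or 72 hr at 37 degree Celsius, 95% humidity. CellTiter-Glo was added, plates sat 10 min at room temperature, then ATP-coupled luminescence was imaged as the viability read-out.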

KB-3-1 = assay: as above; conditions: Five cell lines viability, CellTiter-Glo ATP luminescence, 48-72 h; max response: hits give low values
Procedure, shortened: as §1

NIH3T3 = assay: as above; conditions: Five cell lines viability, CellTiter-Glo ATP luminescence, 48-72 h; max response: hits give low values
Procedure, shortened: as §1

C33A = assay: Primary qHTS to identify gynecologic anti-cancer compounds using libraries of approved drugs and bioactive compounds (AID 1345084); conditions: Gynecologic cancer cell panel viability, ATPlite luminescence, 48 h; series mostly up to 57.5 µM; note: nearly all actives have a fitted effect of over 55% in size
Procedure, shortened: (§2)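 Cell viability after 48 h drug treatment, ATPlite luminescence readout; five doses.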

CAOV3 = assay: as above; conditions: Gynecologic cancer cell panel viability, ATPlite luminescence, 48 h; series mostly up to 57.5 µM
Procedure, shortened: as §2

CASKI = assay: as above; conditions: Gynecologic cancer cell panel viability, ATPlite luminescence, 48 h; series mostly up to 57.5 µM
Procedure, shortened: as §2

Es-2 = assay: as above; conditions: Gynecologic cancer cell panel viability, ATPlite luminescence, 48 h; series mostly up to 57.5 µM
Procedure, shortened: as §2

Hek293T = assay: as above; conditions: Gynecologic cancer cell panel viability, ATPlite luminescence, 48 h, control line for the selectivity index; series mostly up to 57.5 µM
Procedure, shortened: as §2

HeLa = assay: as above; conditions: Gynecologic cancer cell panel viability, ATPlite luminescence, 48 h; series mostly up to 57.5 µM
Procedure, shortened: as §2

JEG-3 = assay: as above; conditions: Gynecologic cancer cell panel viability, ATPlite luminescence, 48 h; series mostly up to 57.5 µM
Procedure, shortened: as §2

OV90 = assay: as above; conditions: Gynecologic cancer cell panel viability, ATPlite luminescence, 48 h; series mostly up to 57.5 µM
Procedure, shortened: as §2
% is set by controls: 0 for no effect and ±100 for the full control effect; potency is the fitted concentration of half-maximal effect.

C(#Cc1nc2ncccc2nc1OCCN1CCCC1)c1ccccc1
active: Potency (HaCat) 5.8 µM | Potency (KB-3-1) 8.2 µM | Potency (NIH3T3) 5.17 µM | Potency (C33A) 7.08 µM | Potency (CAOV3) 7.08 µM | Potency (CASKI) 17.8 µM | Potency (Es-2) 3.55 µM | Potency (Hek293T) 10 µM

O=C(OCC1=CC(O)C2C=CO[C@@H](O[C@@H]3O[C@H](CO)[C@@H](O)[C@H](O)[C@H]3O)C12)c1ccccc1 (stereo partly drawn)
inactive: max response (HaCat) 1.81% | max response (KB-3-1) 2.99% | max response (NIH3T3) 1.21% | Potency (C33A) | Potency (CAOV3) | Potency (CASKI) | Potency (Es-2) | Potency (HeLa) | Potency (Hek293T) | Potency (JEG-3) | Potency (OV90)

CC[C@@H](N)CNc1ccnc(-c2cc(-c3cnn(C)c3)ccc2O)n1
active: Potency (HaCat) 5.8 µM | Potency (KB-3-1) 4.61 µM | Potency (NIH3T3) 14.6 µM | Potency (C33A) 8.91 µM | Potency (CASKI) 3.98 µM | Potency (Es-2) 20 µM | Potency (Hek293T) 11.2 µM | Potency (JEG-3) 12.6 µM
inactive: Potency (CAOV3)

CC1(C)CC[C@]2(C(=O)OC3OC(CO)C(O)C(O)C3O)CC[C@]3(C)C(=CCC4[C@@]5(C)CC[C@H](OC6OC(C(=O)O)C(O)C(OC7OC(CO)C(O)C(O)C7O)C6O)C(C)(C)C5CC[C@]43C)C2C1 (stereo partly drawn)
inactive: max response (HaCat) -1.22% | max response (KB-3-1) -3.39% | max response (NIH3T3) 0.867% | activity change, negative = cytotoxicity (C33A) 0.815% [at 11.6 µM] | activity change, negative = cytotoxicity (CAOV3) -9.9% [at 11.6 µM] | activity change, negative = cytotoxicity (CASKI) 5.34% [at 11.6 µM] | activity change, negative = cytotoxicity (Es-2) -1.41% [at 11.6 µM] | activity change, negative = cytotoxicity (HeLa) 2% [at 11.6 µM] | activity change, negative = cytotoxicity (Hek293T) 0.993% [at 11.6 µM] | activity change, negative = cytotoxicity (JEG-3) 1.51% [at 11.6 µM] | activity change, negative = cytotoxicity (OV90) 9.69% [at 11.6 µM]

CC1(C)CC[C@@]2(C(=O)O[C@@H]3O[C@H](CO)[C@@H](O)[C@H](O)[C@H]3O)C(C1)C1=CCC3[C@@]4(C)CC[C@@H](O[C@@H]5O[C@H](C(=O)O)[C@@H](O[C@@H]6OC[C@@H](O)[C@H](O)[C@H]6O)[C@H](O[C@@H]6OC[C@](O)(CO)[C@H]6O)[C@H]5O)C(C)(C)C4CC[C@@]3(C)[C@]1(C)C[C@H]2O (stereo partly drawn)
inactive: max response (HaCat) 4.43% | outcome (KB-3-1) | max response (NIH3T3) -2.09% | activity change, negative = cytotoxicity (C33A) -0.239% [at 11.6 µM] | activity change, negative = cytotoxicity (CAOV3) -43.7% [at 11.6 µM] | activity change, negative = cytotoxicity (CASKI) -25.1% [at 11.6 µM] | activity change, negative = cytotoxicity (Es-2) -7.12% [at 11.6 µM] | activity change, negative = cytotoxicity (Hek293T) 3.52% [at 11.6 µM] | activity change, negative = cytotoxicity (JEG-3) -1.03% [at 11.6 µM] | activity change, negative = cytotoxicity (OV90) -1.26% [at 11.6 µM]

COc1c2c(c(C)c3c1C(=O)OC3)OC1(C)CC(O)C(C(C)(C)O)C(C)(CCC(=O)O)C1C2 (stereo not drawn)
inactive: max response (HaCat) -1.29% | outcome (KB-3-1) | max response (NIH3T3) 0.542% | Potency (C33A) | Potency (CAOV3) | Potency (CASKI) | Potency (Es-2) | Potency (Hek293T) | Potency (JEG-3) | Potency (OV90)

NC(=O)c1cnc(NCCc2ccc(O)c(Cl)c2)nc1NCc1ccccc1
inactive: Potency (C33A) | Potency (CAOV3) | Potency (JEG-3) | Potency (OV90)
active: Potency (HaCat) 14.6 µM | Potency (KB-3-1) 16.4 µM | Potency (NIH3T3) 5.17 µM | Potency (Es-2) 15.8 µM | Potency (HeLa) 25.1 µM | Potency (Hek293T) 20 µM

CO[C@H]1C[C@@H]2CC[C@@H](C)[C@@](O)(O2)C(=O)C(=O)N2CCCC[C@H]2C(=O)O[C@H]([C@H](C)C[C@@H]2CC[C@H](n3cnnn3)[C@H](OC)C2)CC(=O)[C@H](C)/C=C(\C)[C@@H](O)[C@@H](OC)C(=O)[C@H](C)C[C@H](C)/C=C/C=C/C=C/1C
inactive: max response (HaCat) -3.38% | max response (KB-3-1) -0.0133% | max response (NIH3T3) 0.445% | Potency (C33A) | Potency (CAOV3) | Potency (CASKI) | Potency (Es-2) | Potency (HeLa) | Potency (JEG-3) | Potency (OV90)

CC1(C)C2CC=C(COC3OC(COC4OCC(O)(CO)C4O)C(O)C(O)C3O)C1C2 (stereo not drawn)
inactive: max response (HaCat) 3.64% | max response (KB-3-1) 4.52% | max response (NIH3T3) 3.88% | Potency (C33A) | Potency (CAOV3) | Potency (CASKI) | Potency (Es-2) | Potency (HeLa) | Potency (Hek293T) | Potency (JEG-3) | Potency (OV90)

Cc1c(CN2CCN(C(=O)C(C)O)CC2)sc2c(N3CCOCC3)nc(-c3cnc(N)nc3)nc12 (stereo not drawn)
active: Potency (HaCat) 2.31 µM | Potency (KB-3-1) 0.58 µM | Potency (NIH3T3) 1.3 µM | Potency (C33A) 2 µM | Potency (CAOV3) 1.41 µM | Potency (CASKI) 1.26 µM | Potency (Hek293T) 0.891 µM | Potency (OV90) 1.78 µM

O=C1CCC=CC1(O)C(=O)OCc1ccccc1O[C@@H]1O[C@H](CO)[C@@H](O)[C@H](O)[C@H]1O (stereo partly drawn)
inactive: max response (HaCat) -22.3% | max response (KB-3-1) -1.56% | max response (NIH3T3) -27.2% | Potency (C33A) | Potency (CAOV3) | Potency (CASKI) | Potency (Es-2) | Potency (HeLa) | Potency (Hek293T) | Potency (OV90)

CC1=C(CCC(C)CC(=O)O)[C@@]2(C)CCCC(C)(C)C2CC1=O (stereo partly drawn)
inactive: max response (HaCat) -7.07% | max response (KB-3-1) -1.22% | max response (NIH3T3) -3.99% | Potency (C33A) | Potency (CAOV3) | Potency (CASKI) | Potency (Es-2) | Potency (HeLa) | Potency (JEG-3) | Potency (OV90)

NC(=O)c1cccc(-c2cc(OC(=O)NC3CCCCC3)ccc2O)c1
inactive: max response (HaCat) 4.07% | max response (KB-3-1) -19.2% | max response (NIH3T3) -3.22% | Potency (C33A) | Potency (CAOV3) | Potency (CASKI) | Potency (Es-2) | Potency (HeLa) | Potency (JEG-3) | Potency (OV90)

CC1(C)CC2C(C1)C(C)(O)C13CC1(COC3=O)C2O (stereo not drawn)
inactive: max response (HaCat) -11.6% | max response (KB-3-1) -11% | max response (NIH3T3) -6.54% | Potency (C33A) | Potency (CAOV3) | Potency (CASKI) | Potency (Es-2) | Potency (HeLa) | Potency (Hek293T) | Potency (OV90)
